Results taken from the supplement of paper PMC10849652.
About 7,900 targets were measured; listed, in parts, are those with a hit and a random draw of the rest. About 0.6% of all pairs of compound and target were hits.

Assays:
Assay in all cases: log2 fold change, soluble protein after heating vs DMSO (PISA); higher = thermal stabilisation; K562 cells, 10 uM, 30 min; active = over 0.2 and 3.5 SD of the protein, either way, in both replicates (recomputed)
[1] = compound: CC[C@@H]1C(=O)N(C)c2cnc(Nc3ccc(C(=O)NC4CCN(C)CC4)cc3OC)nc2N1C1CCCC1
Outline: (§1)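 K562 cells (2×10^6 cells/mL) were treated with 10 μM compound for 30 min, and aliquots were heated for 3 min over 48°C-58°C. Pooled aliquots were extracted in PBS with 0.5% NP-40 at 4°C, and the supernatant after 21,000xg for 90 min was measured by TMTpro 16plex LC-MS/MS with channel sums equalised. Reported thermal stability, relative to control samples and from duplicates, is a log2 fold change.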

[2] = compound: CC[C@@H]1C(=O)N(C)c2cnc(Nc3ccc(C(=O)N[C@H]4CC[C@H](N5CCN(CC6CC6)CC5)CC4)cc3OC)nc2N1C(C)C [volasertib]
Outline: as §1

[3] = compound: CC[C@H](C)N1C=C(C2=C(C=C(C=C21)C3=CN=C(C=C3)N4CCNCC4)C(=O)NCC5=C(C=C(NC5=O)C)C)C
Outline: as §1

[4] = compound: CC[C@H](C)[C@@H](C(=O)N[C@@H]([C@@H](C)O)C(=O)N[C@@H](CC(C)C)C(=O)[C@]1(CO1)C)NC(=O)[C@H]([C@@H](C)CC)N(C)C(=O)C [epoxomicin]
Outline: as §1

[5] = compound: CCn1c(C(=O)N(C2CC2)C2CC2)cc2c3c(ncn3C)c(Nc3cc(C)n(C)n3)nc21
Outline: as §1

[6] = compound: CCn1cc(-c2ccnc3[nH]c(-c4cccc(CN(C)C)c4)cc23)c(-c2ccc(NC(=O)N(C)C)cc2)n1
Outline: as §1

[7] = compound: CN(C)CC(=O)Nc1ccc2[nH]c(=O)c3ccccc3c2c1
Outline: as §1

[8] = compound: CN(CCOC1=CC=C(C=C1)C[C@H]2C(=O)NC(=O)S2)C3=CC=CC=N3 (racemic) [rosiglitazone]
Outline: as §1

[9] = compound: CN1C2=C(C3=C1C(=O)N(N=C3)CC4=CC(=CC=C4)N)SC(=C2)S(=O)C
Outline: as §1

[10] = compound: CN1CCC(CNc2ccc3ncc(-c4cccc(OC(F)(F)F)c4)n3n2)CC1
Outline: as §1

[11] = compound: CN1CCN(CCOc2cc(OC3CCOCC3)c3c(Nc4c(Cl)ccc5c4OCO5)ncnc3c2)CC1 [saracatinib]
Outline: as §1

[12] = compound: CN1CCN(c2nc(C3=C(c4c[nH]c5ccccc45)C(=O)NC3=O)c3ccccc3n2)CC1 [sotrastaurin]
Outline: as §1

[13] = compound: CN1CC[C@H](c2c(O)cc(O)c3c(=O)cc(-c4ccccc4Cl)oc23)[C@H](O)C1 [alvocidib]
Outline: as §1

[14] = compound: CN1CCc2c(c3ccccc3n2Cc2ccc(C(=O)NO)cc2)C1 [Tubastatin A]
Outline: as §1

[15] = compound: CNC(=O)C1=CC=CC=C1NC2=NC(=NC=C2Cl)NC3=C(C=C(C=C3)N4CCOCC4)OC
Outline: as §1

[16] = compound: CNC(=O)c1ccc(Nc2ncc(C(F)(F)F)c(NCc3nccnc3N(C)S(C)(=O)=O)n2)cc1 [defactinib]
Outline: as §1

[17] = compound: CNCc1ccc(-c2[nH]c3cc(F)cc4c3c2CCNC4=O)cc1 [rucaparib]
Outline: as §1

[18] = compound: CNc1nc(-c2ccc3c(N)n[nH]c3c2)cc(N2C[C@@H](C(=O)NC3CCCCC3)CC[C@H]2C)n1
Outline: as §1

[19] = compound: COC(=O)N[C@@H](C)CNc1nccc(-c2cn(C(C)C)nc2-c2cc(Cl)cc(NS(C)(=O)=O)c2F)n1 [encorafenib]
Outline: as §1

[20] = compound: COC(=O)[C@H](CCSC)NC(=O)C1=C(C=C(C=C1)NC[C@H](CS)N)C2=CC=CC=C2
Outline: as §1

Measured: log2 fold change

LSR (UniProt Q86X29)
Sequence of UniProt Q86X29 (Q86X29 whole entry, looked up): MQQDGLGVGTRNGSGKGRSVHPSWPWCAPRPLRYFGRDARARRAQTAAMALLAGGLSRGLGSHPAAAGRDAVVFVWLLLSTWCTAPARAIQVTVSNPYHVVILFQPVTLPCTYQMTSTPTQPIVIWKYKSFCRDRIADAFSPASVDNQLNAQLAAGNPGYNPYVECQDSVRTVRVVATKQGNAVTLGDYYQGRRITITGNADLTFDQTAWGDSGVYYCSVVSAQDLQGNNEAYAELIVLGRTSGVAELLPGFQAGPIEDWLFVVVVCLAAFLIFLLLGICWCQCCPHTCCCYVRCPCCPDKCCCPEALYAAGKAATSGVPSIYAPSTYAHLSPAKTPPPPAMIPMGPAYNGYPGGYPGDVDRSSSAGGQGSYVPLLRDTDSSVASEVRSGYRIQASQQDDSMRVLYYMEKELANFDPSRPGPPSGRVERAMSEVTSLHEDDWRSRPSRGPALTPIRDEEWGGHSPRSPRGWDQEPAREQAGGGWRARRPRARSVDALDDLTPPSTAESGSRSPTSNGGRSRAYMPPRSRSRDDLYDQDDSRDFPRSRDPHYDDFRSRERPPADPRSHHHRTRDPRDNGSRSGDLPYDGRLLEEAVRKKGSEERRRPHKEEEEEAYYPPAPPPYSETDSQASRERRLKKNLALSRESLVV
inactive: [1] 0.109 | [2] 0.068 | [3] -0.02 | [4] -0.021 | [5] -0.013 | [6] 0.011 | [7] -0.033 | [8] 0.011 | [9] -0.001 | [11] -0.003 | [12] 0.023 | [13] -0.018 | [14] 0.012 | [15] -0.074 | [16] -0.053 | [17] -0.023 | [18] 0.095 | [19] 0.042 | [20] 0.031
active: [10] 0.214

MAPRE3 (UniProt Q9UPY8)
inactive: [1] -0.105 | [2] -0.226 | [3] 0.101 | [4] 0.01 | [5] 0.009 | [6] -0.041 | [7] -0.009 | [8] 0.051 | [9] -0.068 | [10] -0.061 | [11] -0.029 | [12] -0.016 | [13] -0.091 | [14] -0.067 | [15] 0.025 | [16] -0.031 | [17] 0.02 | [18] -0.016 | [19] 0.017 | [20] 0.027

MAGOHB (UniProt Q96A72)
Sequence of UniProt Q96A72 (Q96A72 whole entry, looked up): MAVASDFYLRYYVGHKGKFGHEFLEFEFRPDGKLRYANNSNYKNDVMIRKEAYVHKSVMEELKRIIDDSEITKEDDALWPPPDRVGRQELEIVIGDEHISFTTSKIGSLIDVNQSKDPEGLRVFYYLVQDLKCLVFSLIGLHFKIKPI
inactive: [1] -0.046 | [2] -0.096 | [3] 0.014 | [4] 0.007 | [5] -0.041 | [6] 0.003 | [7] 0.013 | [8] 0.017 | [9] -0.039 | [10] 0.023 | [11] -0.047 | [12] -0.009 | [13] 0.03 | [14] 0.014 | [15] -0.007 | [16] -0.003 | [17] -0.021 | [18] 0.022 | [19] 0.019 | [20] -0.071

MAPKAPK3 (UniProt Q16644)
Sequence of UniProt Q16644 (Q16644 whole entry, looked up): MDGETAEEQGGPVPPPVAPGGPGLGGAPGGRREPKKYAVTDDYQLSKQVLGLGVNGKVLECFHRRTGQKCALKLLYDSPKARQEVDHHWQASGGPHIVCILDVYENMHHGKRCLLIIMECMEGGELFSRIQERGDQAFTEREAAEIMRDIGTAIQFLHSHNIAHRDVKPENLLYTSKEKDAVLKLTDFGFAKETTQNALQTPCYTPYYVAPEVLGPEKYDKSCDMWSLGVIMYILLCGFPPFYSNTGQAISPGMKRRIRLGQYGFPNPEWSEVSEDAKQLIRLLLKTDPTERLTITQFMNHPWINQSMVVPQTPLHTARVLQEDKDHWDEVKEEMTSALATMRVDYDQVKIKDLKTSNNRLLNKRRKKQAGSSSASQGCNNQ
inactive: [1] -0.084 | [2] 0.036 | [3] 0.003 | [4] 0.064 | [5] 0.048 | [6] 0.016 | [7] -0.015 | [8] 0.004 | [9] -0.14 | [10] -0.049 | [11] 0.134 | [12] -0.117 | [13] 0.011 | [14] -0.077 | [15] 0.117 | [16] -0.051 | [17] -0.023 | [18] 0.011 | [19] 0.106 | [20] -0.01

LMNB1 (UniProt P20700)
Sequence of UniProt P20700 (P20700 whole entry, looked up): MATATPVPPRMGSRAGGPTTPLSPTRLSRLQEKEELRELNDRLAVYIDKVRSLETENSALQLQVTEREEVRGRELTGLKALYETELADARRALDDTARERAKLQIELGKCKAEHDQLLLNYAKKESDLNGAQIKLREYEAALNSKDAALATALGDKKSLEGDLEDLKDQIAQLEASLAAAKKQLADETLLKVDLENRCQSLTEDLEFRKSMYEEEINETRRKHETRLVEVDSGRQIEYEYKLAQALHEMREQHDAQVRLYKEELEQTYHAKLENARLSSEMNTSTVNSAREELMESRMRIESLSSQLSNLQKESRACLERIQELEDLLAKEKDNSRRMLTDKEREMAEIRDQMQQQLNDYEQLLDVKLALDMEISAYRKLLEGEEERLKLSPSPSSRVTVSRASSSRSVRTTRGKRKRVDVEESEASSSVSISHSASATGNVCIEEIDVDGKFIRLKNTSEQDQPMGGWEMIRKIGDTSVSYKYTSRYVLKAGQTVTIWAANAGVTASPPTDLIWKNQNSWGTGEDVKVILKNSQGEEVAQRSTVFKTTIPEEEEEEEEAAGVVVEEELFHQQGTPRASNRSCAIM
inactive: [1] -0.045 | [3] 0.023 | [4] 0.037 | [5] -0.021 | [6] 0.115 | [7] 0.034 | [8] -0.049 | [9] -0.034 | [10] 0.026 | [11] 0.029 | [12] -0.11 | [13] -0.173 | [14] -0.016 | [15] 0.007 | [16] -0.166 | [17] -0.035 | [18] -0.095 | [19] 0.016 | [20] 0.032
active: [2] -0.308

IGFBP2 (UniProt P18065)
inactive: [1] -0.319 | [2] -0.614 | [3] -0.167 | [4] -0.707 | [5] -0.275 | [6] 0.158 | [7] 0.003 | [8] 0.083 | [9] 0.323 | [10] -0.638 | [11] -0.049 | [12] 0.223 | [13] 0.212 | [14] -0.032 | [15] -0.06 | [16] 0.134 | [17] 0.003 | [18] -0.148 | [19] 0.028 | [20] -0.053

KIF2C (UniProt Q99661)
active: [2] -0.357
inactive: [1] -0.037 | [3] 0.084 | [4] 0.019 | [5] -0.042 | [6] -0.063 | [7] 0.09 | [8] 0.057 | [9] 0.003 | [10] -0.06 | [11] 0.003 | [12] -0.048 | [13] -0.019 | [14] 0.024 | [15] -0.017 | [16] -0.051 | [17] 0.019 | [18] 0.064 | [19] 0.142 | [20] -0.092

IK (UniProt Q13123)
Sequence of UniProt Q13123 (Q13123 whole entry, looked up): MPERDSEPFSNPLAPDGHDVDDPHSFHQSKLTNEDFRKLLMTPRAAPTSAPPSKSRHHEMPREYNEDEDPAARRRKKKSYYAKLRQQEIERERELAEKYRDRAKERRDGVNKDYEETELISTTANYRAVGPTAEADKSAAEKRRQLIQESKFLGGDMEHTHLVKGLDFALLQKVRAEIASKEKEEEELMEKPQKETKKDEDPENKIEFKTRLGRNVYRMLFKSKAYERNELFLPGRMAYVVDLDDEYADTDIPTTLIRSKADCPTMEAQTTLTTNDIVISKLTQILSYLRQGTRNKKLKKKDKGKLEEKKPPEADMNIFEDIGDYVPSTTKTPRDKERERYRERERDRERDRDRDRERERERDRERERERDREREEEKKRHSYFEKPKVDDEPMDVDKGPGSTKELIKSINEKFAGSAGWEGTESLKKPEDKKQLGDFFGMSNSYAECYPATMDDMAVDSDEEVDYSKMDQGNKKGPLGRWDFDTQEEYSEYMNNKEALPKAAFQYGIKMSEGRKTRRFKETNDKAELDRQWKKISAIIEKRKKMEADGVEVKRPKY
inactive: [1] -0.136 | [3] 0.02 | [4] 0.125 | [5] -0.053 | [6] 0.069 | [7] -0.034 | [8] 0.02 | [9] 0.145 | [10] -0.035 | [11] -0.006 | [12] -0.037 | [13] 0.108 | [14] 0.05 | [15] -0.036 | [16] 0.013 | [17] 0.198 | [18] -0.059 | [19] 0.197 | [20] 0.002
active: [2] -0.366

LONP2 (UniProt Q86WA8)
Sequence of UniProt Q86WA8 (Q86WA8 whole entry, looked up): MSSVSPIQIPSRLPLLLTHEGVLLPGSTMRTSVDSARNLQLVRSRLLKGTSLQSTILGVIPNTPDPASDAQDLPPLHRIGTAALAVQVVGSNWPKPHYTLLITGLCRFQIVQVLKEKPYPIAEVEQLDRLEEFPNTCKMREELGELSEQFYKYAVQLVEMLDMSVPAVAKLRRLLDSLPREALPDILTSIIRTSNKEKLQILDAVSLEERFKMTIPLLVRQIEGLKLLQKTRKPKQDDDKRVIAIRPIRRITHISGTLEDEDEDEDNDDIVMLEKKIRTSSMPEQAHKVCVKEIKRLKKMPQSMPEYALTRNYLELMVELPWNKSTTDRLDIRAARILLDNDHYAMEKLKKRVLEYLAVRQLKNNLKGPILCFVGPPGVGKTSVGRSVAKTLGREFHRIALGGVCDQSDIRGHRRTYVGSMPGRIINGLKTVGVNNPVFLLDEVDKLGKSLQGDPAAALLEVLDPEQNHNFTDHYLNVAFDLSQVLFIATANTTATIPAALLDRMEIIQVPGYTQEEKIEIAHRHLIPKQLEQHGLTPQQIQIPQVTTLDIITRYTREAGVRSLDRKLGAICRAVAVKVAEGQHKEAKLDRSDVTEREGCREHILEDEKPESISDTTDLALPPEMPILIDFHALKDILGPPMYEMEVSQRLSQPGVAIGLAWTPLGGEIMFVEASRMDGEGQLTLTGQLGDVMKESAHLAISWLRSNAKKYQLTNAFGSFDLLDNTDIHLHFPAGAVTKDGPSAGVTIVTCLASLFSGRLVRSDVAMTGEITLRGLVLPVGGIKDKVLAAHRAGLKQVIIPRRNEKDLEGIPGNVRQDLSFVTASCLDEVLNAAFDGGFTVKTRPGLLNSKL
inactive: [1] 0.141 | [2] 0.16 | [3] 0.063 | [4] 0.336 | [5] -0.032 | [6] 0.034 | [7] -0.106 | [8] 0.05 | [9] 0.054 | [10] 0.17 | [11] 0.006 | [12] 0.003 | [13] -0.029 | [14] 0.135 | [15] 0 | [16] -0.12 | [17] 0.067 | [18] -0.079 | [19] 0.13 | [20] 0.007

IGFBP4 (UniProt P22692)
inactive: [1] -0.22 | [2] -0.07 | [3] -0.092 | [4] -0.187 | [5] -0.045 | [6] 0.173 | [7] -0.049 | [8] 0.13 | [9] 0.023 | [10] -0.033 | [11] 0.004 | [12] 0.114 | [13] 0.063 | [14] -0.034 | [15] -0.044 | [16] 0.036 | [17] 0.007 | [18] -0.019 | [19] -0.034 | [20] 0.014

IKZF1 (UniProt Q13422)
inactive: [1] 0.079 | [2] -0.067 | [3] 0.053 | [4] -0.052 | [5] 0.018 | [6] -0.048 | [7] 0.024 | [8] 0.008 | [9] 0.051 | [10] -0.239 | [11] 0.038 | [12] -0.133 | [13] -0.127 | [14] -0.018 | [15] -0.042 | [16] -0.1 | [17] -0.026 | [18] -0.029 | [19] -0.052 | [20] -0.008

MAD2L1 (UniProt Q13257)
Sequence of UniProt Q13257 (Q13257 whole entry, looked up): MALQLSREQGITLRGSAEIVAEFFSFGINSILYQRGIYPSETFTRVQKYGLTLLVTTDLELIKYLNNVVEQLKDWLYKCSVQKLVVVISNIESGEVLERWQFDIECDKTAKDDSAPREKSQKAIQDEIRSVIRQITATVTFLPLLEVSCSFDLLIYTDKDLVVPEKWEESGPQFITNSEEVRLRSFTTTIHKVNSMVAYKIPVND
inactive: [1] -0.058 | [3] 0.016 | [4] -0.045 | [5] 0 | [6] -0.038 | [7] 0.002 | [8] 0.052 | [9] -0.081 | [10] -0.166 | [11] 0.037 | [12] -0.056 | [13] -0.109 | [14] 0.01 | [15] 0.05 | [16] -0.112 | [17] -0.058 | [18] -0.046 | [19] -0.007 | [20] -0.04
active: [2] -0.381

IPO9 (UniProt Q96P70)
Sequence of UniProt Q96P70 (Q96P70 whole entry, looked up): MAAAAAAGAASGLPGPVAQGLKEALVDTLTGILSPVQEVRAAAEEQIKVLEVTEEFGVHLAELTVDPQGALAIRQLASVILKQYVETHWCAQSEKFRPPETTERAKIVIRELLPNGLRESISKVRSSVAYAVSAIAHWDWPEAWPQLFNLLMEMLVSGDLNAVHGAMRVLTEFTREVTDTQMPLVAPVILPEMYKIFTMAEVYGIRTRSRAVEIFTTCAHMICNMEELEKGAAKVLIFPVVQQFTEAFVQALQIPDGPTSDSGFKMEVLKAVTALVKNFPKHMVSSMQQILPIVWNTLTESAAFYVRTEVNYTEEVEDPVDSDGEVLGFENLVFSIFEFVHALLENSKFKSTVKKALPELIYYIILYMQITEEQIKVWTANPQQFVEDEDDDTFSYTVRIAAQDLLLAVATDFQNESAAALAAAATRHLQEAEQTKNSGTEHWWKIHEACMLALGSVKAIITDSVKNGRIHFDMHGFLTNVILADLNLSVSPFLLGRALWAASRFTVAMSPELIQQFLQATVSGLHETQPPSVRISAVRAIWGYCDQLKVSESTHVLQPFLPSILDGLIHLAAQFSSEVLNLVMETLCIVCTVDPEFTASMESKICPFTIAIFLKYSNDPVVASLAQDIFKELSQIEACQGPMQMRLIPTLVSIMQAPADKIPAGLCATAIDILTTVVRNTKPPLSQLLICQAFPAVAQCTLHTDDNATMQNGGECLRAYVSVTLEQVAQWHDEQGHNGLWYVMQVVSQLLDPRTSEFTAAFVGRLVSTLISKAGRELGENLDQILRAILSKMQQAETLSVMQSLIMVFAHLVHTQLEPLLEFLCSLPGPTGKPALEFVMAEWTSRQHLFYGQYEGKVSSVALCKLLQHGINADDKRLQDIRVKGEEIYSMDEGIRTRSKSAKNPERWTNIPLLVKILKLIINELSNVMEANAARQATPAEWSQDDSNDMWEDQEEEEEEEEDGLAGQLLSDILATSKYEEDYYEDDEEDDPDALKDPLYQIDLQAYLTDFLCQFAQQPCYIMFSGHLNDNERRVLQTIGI
inactive: [3] -0.003 | [4] -0.031 | [5] 0.03 | [6] 0.034 | [7] 0.009 | [8] 0.018 | [9] -0.007 | [10] -0.077 | [11] 0.036 | [12] -0.13 | [13] -0.08 | [14] -0.02 | [15] 0.034 | [16] -0.106 | [17] -0.051 | [18] -0.136 | [19] 0.056 | [20] 0
active: [1] -0.227 | [2] -0.611

KPNB1 (UniProt Q14974)
inactive: [1] -0.105 | [3] 0.04 | [4] 0.04 | [5] 0.009 | [6] 0.016 | [7] 0.048 | [8] 0.027 | [9] 0.102 | [10] -0.212 | [11] -0.076 | [12] -0.21 | [13] -0.01 | [14] 0.031 | [15] 0.043 | [16] -0.039 | [17] 0.126 | [18] 0.032 | [19] 0.201 | [20] -0.063
active: [2] -0.432

MAP4 (UniProt E7EVA0)
inactive: [1] 0.079 | [2] 0.246 | [3] 0.036 | [4] -0.113 | [5] -0.004 | [6] 0.068 | [7] -0.021 | [8] -0.206 | [9] 0.131 | [10] 0.152 | [11] 0.03 | [12] -0.015 | [13] 0.127 | [14] 0.041 | [15] -0.059 | [16] 0.099 | [17] 0.209 | [18] 0.043 | [19] 0.017 | [20] 0.032

KLHL18 (UniProt O94889)
Sequence of UniProt O94889 (O94889 whole entry, looked up): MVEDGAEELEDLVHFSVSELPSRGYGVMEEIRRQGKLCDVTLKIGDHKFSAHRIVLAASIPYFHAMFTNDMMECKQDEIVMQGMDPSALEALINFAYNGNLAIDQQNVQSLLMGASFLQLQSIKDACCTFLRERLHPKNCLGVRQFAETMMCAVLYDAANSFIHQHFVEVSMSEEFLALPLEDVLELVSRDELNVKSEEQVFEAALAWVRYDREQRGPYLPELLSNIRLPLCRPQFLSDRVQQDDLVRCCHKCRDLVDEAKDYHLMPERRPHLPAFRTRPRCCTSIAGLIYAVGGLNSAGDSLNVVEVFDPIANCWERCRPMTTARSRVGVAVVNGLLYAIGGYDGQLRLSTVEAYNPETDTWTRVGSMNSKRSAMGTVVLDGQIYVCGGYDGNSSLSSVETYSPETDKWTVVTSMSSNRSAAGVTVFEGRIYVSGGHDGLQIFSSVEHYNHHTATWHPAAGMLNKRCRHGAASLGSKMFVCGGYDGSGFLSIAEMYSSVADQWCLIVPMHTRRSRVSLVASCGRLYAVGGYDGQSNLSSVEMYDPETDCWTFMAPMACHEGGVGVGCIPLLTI
active: [4] 0.36
inactive: [1] 0.075 | [2] -0.178 | [3] -0.123 | [5] -0.038 | [6] -0.01 | [7] -0.073 | [8] -0.019 | [9] 0 | [10] 0.034 | [11] -0.033 | [12] -0.042 | [13] -0.084 | [14] 0.144 | [15] -0.077 | [16] -0.04 | [17] -0.042 | [18] 0.007 | [19] 0.019 | [20] -0.05
